According to PubChem BioAssay (EPA / NIEHS):
The source made the active and inactive calls. Rule for the calls: active = hit-call score of the fitted dose curve at least 0.9, where 1 is the maximum; inactive = score below 0.9.

Target: X-box-binding protein 1 (Homo sapiens) (UniProt P17861)
Experiment: ATG_Xbp1_CIS: Attagene CIS-FACTORIAL HepG2 Assay for human X-box Binding Protein 1 (XBP1) (AID 2282972)
Details: HepG2 XBP1 cis-element reporter, Attagene multiplex; actives raise or lower the signal
Experimental: ATG_CIS is a cell-based, multiplexed-readout assay that uses HepG2, a human liver cell line, with measurements taken at 24 hours after chemical dosing in a 24-well plate.ATG_Xbp1_CIS is one of 52 assay component(s) measured or calculated from the ATG_CIS assay. It is designed to make measurements of mRNA induction, a form of inducible reporter, as detected with fluorescence intensity signals by Reverse transcription polymerase chain reaction (RT-PCR) and Capillary electrophoresis technology.Data from the assay component ATG_Xbp1_CIS was analyzed into 1 assay endpoint. This assay endpoint, ATG_Xbp1_CIS, was analyzed with bidirectional fitting relative to DMSO as the negative control and baseline of activity. Using a type of inducible reporter, measures of mRNA for gain or loss-of-signal activity can be used to understand the reporter gene at the transcription factor-level as they relate to the gene XBP1. Furthermore, this assay endpoint can be referred to as a primary readout, because this assay has produced multiple assay endpoints where this one serves a reporter gene function. To generalize the intended target to other relatable targets, this assay endpoint is annotated to the dna binding intended target family, where the subfamily is basic leucine zipper.
Human liver HepG2 cells are transiently transfected with multiple reporter transcription units (MRTUs) in 6-well plates using FuGene 6 reagent (Roche; 3 ml FuGene/1 mg DNA). The MRTU constructs are regulated by a cis-regulating element (promoter). […] A major difference between the CIS and TRANS system is that in CIS activities of endogenous TFs are measured, whereas the TRANS assay evaluates changes in activities of exogenous, chimeric NR-Gal4 proteins. […] At the end of 24 hour incubation, total RNA was isolated using TriZol reagent (Invitrogen). The isolated RNA is then reverse-transcribed using oligo(dT) primer and Mo-MLV reverse transcriptase (Invitrogen) with DNAse I (Ambion) treatment for 30 min. The one-tenth of the produced cDNA was amplified by PCR using Taq DNA polymerase (Invitrogen) and two reporter sequence-specific primers. The PCR products were fluorescently labeled by primer extension with 6-arboxyfluorescein (6-FAM) 5'-labeled reporter sequence-specific primer (2 min at 95 C, 20 s at 68 C and 10 min at 72 C) and these products were digested with 5U of HpaI (New England Biolabs) for 2h at 37 C. The fragments were purified using Qiaquick PCR columns (Qiagen), analyzed on an ABI 3130xL genetic analyzer (Applied Biosystems) with peak positions identified by using a set of X-rhodamine (ROX)-labeled MapMarker1000 molecular weight standards (BioVentures). The raw capillary electrophoresis data was processed using Attagraph software (Attagene).

Chain of X-box-binding protein 1 (Homo sapiens) (P17861 whole entry, looked up): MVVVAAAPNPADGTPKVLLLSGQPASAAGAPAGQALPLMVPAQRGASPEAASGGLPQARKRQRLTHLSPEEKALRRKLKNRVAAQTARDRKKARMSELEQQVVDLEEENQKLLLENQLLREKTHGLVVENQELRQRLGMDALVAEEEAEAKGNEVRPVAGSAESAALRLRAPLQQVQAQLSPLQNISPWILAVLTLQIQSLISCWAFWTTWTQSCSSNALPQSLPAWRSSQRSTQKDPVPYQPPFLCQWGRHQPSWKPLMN

Structure (SMILES)	outcome	AC50
O=C(O)c1ccc(C(=O)O)cc1	inactive	–
C=C(C)[C@@H]1CC[C@@H](C)C[C@@H]1O	inactive	–
CCN(CC)c1ccc2c(-c3ccccc3C(=O)O)c3ccc(=[N+](CC)CC)cc-3oc2c1	–	100 µM (active)
O=C(O)c1ccc([N+](=O)[O-])cc1	inactive	–
COC(=O)C1=C(C)NC(C)=C(C(=O)OCCN(C)Cc2ccccc2)C1c1cccc([N+](=O)[O-])c1 (stereo not given)	inactive	–
O=S(=O)(O)c1cccc2c(S(=O)(=O)O)cccc12	inactive	–
COC(=O)Cc1cccc2ccccc12	inactive	–
NCCCN1CCOCC1	inactive	–
NC(=O)c1ccccc1Cl	–	62.6 µM (active)
C=CC(C)(O)CCC=C(C)CCC=C(C)C (stereo not given)	–	120 µM (active)
CCOc1ccccc1OCC	inactive	–
FC1(F)C(F)(F)C(F)(F)C2(F)C(F)(C1(F)F)C(F)(F)C(F)(F)C1(F)C(F)(F)C(F)(F)C(F)(F)C(F)(F)C12F (stereo not given)	inactive	–
CC(C)[C@H]1CC[C@@H](C)CC1=O	inactive	–
C=C(C)C1CCC(C)CC1O (stereo not given)	inactive	–
Cc1cccc(C)c1C	inactive	–
Cc1ccc2sc3cccc(C)c3c2c1	inactive	–
O=C1CCc2ccccc2O1	inactive	–
CC(C)(C)c1cc(CCC(=O)NN)cc(C(C)(C)C)c1O	inactive	–
CCCCCCCCC=O	inactive	–
CN(C)CCCN	inactive	–

Structure (SMILES)	outcome	AC50
Nc1cc(N)cc(C(=O)O)c1	inactive	–
Cc1ccc(C(=O)c2cc(O)c(O)c([N+](=O)[O-])c2)cc1	inactive	–
CC(C)(COC(=O)c1ccccc1)COC(=O)c1ccccc1	inactive	–
CC1(C)[C@H](C(=O)OCc2cccc(Oc3ccccc3)c2)[C@@H]1C=C(Cl)Cl	inactive	–
COC(C)CCO (stereo not given)	inactive	–
CC(C)=CCO	inactive	–
S=C(S)NCCNC(=S)S	inactive	–
Cc1c(N(C)C)c(=O)n(-c2ccccc2)n1C	inactive	–
CSc1nnc(C(C)(C)C)c(=O)[nH]1	inactive	–
CC(CCO)CCc1ccccc1 (stereo not given)	inactive	–
CCCCc1ccc(N)cc1	inactive	–
C=CC(=O)OCC(O)COc1ccccc1 (stereo not given)	–	24.3 µM (active)
C=C(C)C(=O)O	inactive	–
O=Nc1ccc(Nc2ccccc2)cc1	inactive	–
NCCOCCO	inactive	–
CC(C)=CCC[C@H](C)CC=O	inactive	–
O=P(c1ccccc1)(c1ccccc1)c1ccccc1	inactive	–
O=C=NC1CCC(CC2CCC(N=C=O)CC2)CC1 (stereo not given)	–	85.1 µM (active)
CC(=O)O[C@H](CC(=O)[O-])C[N+](C)(C)C	inactive	–
Cc1c(Cl)c(=O)oc2cc(O)ccc12	inactive	–
